Data reported in PubChem BioAssay (NCI).
The panel holds about 83,000 compounds, 20% with a hit somewhere; the sample as a whole holds those more often.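 How to read the values: 0–100, growth inhibition (40 = 60% inhibited); 0, no net growth; -100 to 0, cell death (-40 = 40% of starting cells died; -100 = all dead).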 Activity calls are given as the source filed them. Rule for the calls: active = growth percent below 10; inactive = the rest.

What was measured:
Assay in all cases: NCI-60 one-dose screen, 48 h (100 = growth as untreated, 0 = no growth, -100 = all killed)
Details in all cases: 10 µM unless noted
[1] = test system: NCI-H23 lung
[2] = test system: NCI-H226 lung
[3] = test system: NCI-H322M lung
[4] = test system: HOP-62 NSCLC
[5] = test system: NCI-H460 lung
[6] = test system: HOP-92 NSCLC
[7] = test system: NCI-H522 lung
[8] = test system: A549/ATCC NSCLC
[9] = test system: 786-0 renal
[10] = test system: COLO 205 colon

Measured: growth

COc1ccc(/C=C2\COc3ccc(O)cc3C2=O)cc1OC
inactive: [1] 105% | [2] 97% | [3] 90.4% | [4] 76% | [5] 67.6% | [6] 59.1% | [7] 35.2% | [8] 91.2% | [9] 88.2% | [10] 93.9%

Cc1ccc(S(=O)(=O)NN/C(N)=N\S(=O)(=O)c2cc(C)c(Cl)cc2SCc2ccccc2)cc1
inactive: [1] 90.6% | [2] 90.4% | [3] 168% | [4] 82.4% | [5] 110% | [6] 71% | [7] 29.9% | [8] 56.7% | [9] 93.4% | [10] 115%

COc1ccc(-c2cc(-c3ccc(Nc4nc(Nc5ccccc5)nc(Nc5ccc(Cl)cc5)n4)cc3)nc(N)c2C#N)cc1
inactive: [3] 42.2% | [5] 24.6% | [8] 38.2% | [10] 12.5%
active: [1] -6.72% | [2] -60.9% | [4] -31.1% | [6] -67.6% | [7] -3.64% | [9] -81%

COc1ccc(/C(C)=C(\c2ccc(Cl)cc2)c2ccc(OCCN3CCCC3)cc2)cc1F
inactive: [1] 55.1% | [2] 69.3% | [3] 62.2% | [6] 65.8% | [7] 71.1% | [8] 42.2%
active: [4] -17.6% | [5] -55.6% | [9] 4.18% | [10] -40.6%

O=C1CC(c2ccc3c(c2)OCO3)Nc2cc3c(cc21)OCO3 (centres undefined)
active: [5] 5.95% | [7] -9.02% | [10] -27.1%
inactive: [1] 44.5% | [2] 64.5% | [3] 57.5% | [4] 29.7% | [6] 29.2% | [8] 10.1% | [9] 30.8%

CCCCn1c(=O)[nH]c(N)c(C(c2ccc(F)cc2)c2c(N)[nH]c(=O)n(CCCC)c2=O)c1=O
inactive: [1] 77.5% | [2] 77.7% | [3] 74.8% | [4] 77.4% | [5] 51.6% | [6] 82.4% | [7] 51.6% | [8] 69% | [10] 59.9%

COc1ccc(-c2c(N)n[nH]c2-c2ccccc2O)cc1OC
inactive: [1] 93.1% | [2] 99.6% | [3] 102% | [4] 88.9% | [5] 107% | [6] 74% | [7] 85% | [8] 95.2% | [9] 97.2% | [10] 98.1%

Cc1nc(Nc2cccc(NC(=O)Nc3ccc(Cl)cc3)c2)c2ccccc2n1
inactive: [1] 96% | [2] 90.4% | [3] 89.7% | [4] 107% | [5] 70.5% | [6] 90.7% | [7] 68.6% | [8] 91.6% | [9] 96.1% | [10] 103%

COc1ccc(OC)c(/C=C2\COc3ccc(O)cc3C2=O)c1
inactive: [1] 104% | [2] 98.5% | [3] 92.3% | [4] 108% | [5] 101% | [6] 93.7% | [7] 38% | [8] 101% | [9] 96.4% | [10] 109%

COc1cc(/C=C/c2nc(Nc3ccc(S(=O)(=O)Nc4cc(C)on4)cc3)c3ccccc3n2)ccc1O
inactive: [1] 74.3% | [2] 85.8% | [3] 87.8% | [4] 78.8% | [5] 65.5% | [6] 83.9% | [7] 42.4% | [8] 75.3% | [9] 94.4% | [10] 106%
